Values without a mark were called inactive.
Columns and labels:
Assay in all cases: log2 ratio of Biotin-Ahx-Ub-VS probe labelling (fragment/DMSO); higher = less target engagement (more negative = stronger competition), active = hit call of the paper (q ≤ 0.05, log2 ratio ≤ -1)
Conditions in all cases: compound concentration: 200 uM; treatment time: 3 h
[1] = target: T1, OTUD6B (UniProt Q8N6M0)
T1 sequence (whole entry): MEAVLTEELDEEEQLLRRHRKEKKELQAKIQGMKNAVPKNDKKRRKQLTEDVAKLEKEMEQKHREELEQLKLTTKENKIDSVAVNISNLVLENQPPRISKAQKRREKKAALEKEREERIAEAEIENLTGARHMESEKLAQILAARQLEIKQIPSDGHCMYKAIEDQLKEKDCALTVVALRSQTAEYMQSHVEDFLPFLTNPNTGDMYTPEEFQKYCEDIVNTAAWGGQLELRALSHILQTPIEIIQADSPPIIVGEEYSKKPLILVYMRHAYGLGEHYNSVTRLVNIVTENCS
How it was run: (§1)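 Labelling with Biotin-Ahx-Ub-VS (0.5 µM final, 1 h) followed a 3 h triplicate treatment of HEK293T lysate (495 µg per sample, Tris/CHAPS/IGEPAL buffer with protease inhibitors) with fragment at 200 µM or vehicle. Labelled DUBs were NeutrAvidin-enriched, digested with LysC and trypsin, and run by diaPASEF LC-MS/MS. The values, average log2 fragment/vehicle ratios by unpaired t-test, come from global-median-normalised Spectronaut label-free quantities. Proteins with ≥2 unique peptides were used.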

[2] = target: T2, OTUD7B (UniProt Q6GQQ9)
T2 sequence (whole entry): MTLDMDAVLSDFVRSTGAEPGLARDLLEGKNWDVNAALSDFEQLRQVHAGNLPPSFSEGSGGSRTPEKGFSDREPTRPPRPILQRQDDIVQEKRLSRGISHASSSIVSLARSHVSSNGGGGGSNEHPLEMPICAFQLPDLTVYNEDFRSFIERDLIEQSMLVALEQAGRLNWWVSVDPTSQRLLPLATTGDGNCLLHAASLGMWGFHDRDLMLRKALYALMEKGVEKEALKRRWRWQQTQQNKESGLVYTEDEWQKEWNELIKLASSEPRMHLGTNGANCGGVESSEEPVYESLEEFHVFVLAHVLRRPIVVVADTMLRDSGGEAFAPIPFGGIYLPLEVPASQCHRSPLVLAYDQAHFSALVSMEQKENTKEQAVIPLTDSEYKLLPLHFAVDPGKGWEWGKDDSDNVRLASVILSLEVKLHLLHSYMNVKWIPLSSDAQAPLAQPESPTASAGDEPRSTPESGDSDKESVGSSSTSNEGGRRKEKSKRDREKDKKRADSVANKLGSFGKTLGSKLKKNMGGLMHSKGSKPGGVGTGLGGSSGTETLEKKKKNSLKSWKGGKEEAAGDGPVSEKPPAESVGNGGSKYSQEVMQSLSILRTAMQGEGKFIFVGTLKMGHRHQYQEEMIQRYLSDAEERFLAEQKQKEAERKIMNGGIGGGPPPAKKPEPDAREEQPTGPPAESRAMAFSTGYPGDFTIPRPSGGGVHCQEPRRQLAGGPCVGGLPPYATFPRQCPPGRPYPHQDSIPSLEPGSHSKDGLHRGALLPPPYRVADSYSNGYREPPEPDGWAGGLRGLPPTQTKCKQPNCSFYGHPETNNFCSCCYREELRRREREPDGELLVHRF
How it was run: as §1

[3] = target: PRPF8 (UniProt Q6P2Q9)
How it was run: as §1

[4] = target: T3, PSMD7 (UniProt P51665)
T3 sequence (whole entry): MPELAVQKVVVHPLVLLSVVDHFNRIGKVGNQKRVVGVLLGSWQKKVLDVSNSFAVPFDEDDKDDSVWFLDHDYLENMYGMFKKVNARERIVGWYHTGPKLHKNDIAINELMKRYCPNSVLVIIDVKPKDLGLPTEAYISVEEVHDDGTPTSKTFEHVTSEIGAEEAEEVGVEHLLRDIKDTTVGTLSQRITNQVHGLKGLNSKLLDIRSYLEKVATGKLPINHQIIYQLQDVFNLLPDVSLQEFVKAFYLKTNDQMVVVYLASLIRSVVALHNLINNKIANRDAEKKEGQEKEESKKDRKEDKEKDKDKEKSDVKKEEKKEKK
How it was run: as §1

[5] = target: UCHL1 (UniProt P09936)
How it was run: as §1

[6] = target: T4, UCHL3 (UniProt P15374)
T4 sequence (whole entry): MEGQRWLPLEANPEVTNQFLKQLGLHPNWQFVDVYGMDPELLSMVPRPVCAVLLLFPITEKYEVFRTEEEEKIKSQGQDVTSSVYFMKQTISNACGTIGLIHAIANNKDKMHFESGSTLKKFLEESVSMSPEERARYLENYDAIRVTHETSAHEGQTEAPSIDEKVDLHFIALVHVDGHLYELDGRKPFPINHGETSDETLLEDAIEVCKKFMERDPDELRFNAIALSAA
How it was run: as §1

[7] = target: T5, UCHL5 (UniProt Q9Y5K5)
T5 sequence (whole entry): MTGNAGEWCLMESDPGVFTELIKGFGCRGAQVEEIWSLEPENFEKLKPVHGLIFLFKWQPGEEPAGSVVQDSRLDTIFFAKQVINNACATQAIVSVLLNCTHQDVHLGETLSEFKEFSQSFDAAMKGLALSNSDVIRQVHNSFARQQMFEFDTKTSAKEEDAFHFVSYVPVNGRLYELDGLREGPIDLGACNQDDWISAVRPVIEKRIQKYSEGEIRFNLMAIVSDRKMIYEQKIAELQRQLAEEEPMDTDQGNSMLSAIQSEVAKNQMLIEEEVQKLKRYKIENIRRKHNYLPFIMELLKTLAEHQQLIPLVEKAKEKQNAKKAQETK
How it was run: as §1

[8] = target: USP10 (UniProt Q14694)
How it was run: as §1

[9] = target: T6, USP15 (UniProt Q9Y4E8)
T6 sequence (whole entry): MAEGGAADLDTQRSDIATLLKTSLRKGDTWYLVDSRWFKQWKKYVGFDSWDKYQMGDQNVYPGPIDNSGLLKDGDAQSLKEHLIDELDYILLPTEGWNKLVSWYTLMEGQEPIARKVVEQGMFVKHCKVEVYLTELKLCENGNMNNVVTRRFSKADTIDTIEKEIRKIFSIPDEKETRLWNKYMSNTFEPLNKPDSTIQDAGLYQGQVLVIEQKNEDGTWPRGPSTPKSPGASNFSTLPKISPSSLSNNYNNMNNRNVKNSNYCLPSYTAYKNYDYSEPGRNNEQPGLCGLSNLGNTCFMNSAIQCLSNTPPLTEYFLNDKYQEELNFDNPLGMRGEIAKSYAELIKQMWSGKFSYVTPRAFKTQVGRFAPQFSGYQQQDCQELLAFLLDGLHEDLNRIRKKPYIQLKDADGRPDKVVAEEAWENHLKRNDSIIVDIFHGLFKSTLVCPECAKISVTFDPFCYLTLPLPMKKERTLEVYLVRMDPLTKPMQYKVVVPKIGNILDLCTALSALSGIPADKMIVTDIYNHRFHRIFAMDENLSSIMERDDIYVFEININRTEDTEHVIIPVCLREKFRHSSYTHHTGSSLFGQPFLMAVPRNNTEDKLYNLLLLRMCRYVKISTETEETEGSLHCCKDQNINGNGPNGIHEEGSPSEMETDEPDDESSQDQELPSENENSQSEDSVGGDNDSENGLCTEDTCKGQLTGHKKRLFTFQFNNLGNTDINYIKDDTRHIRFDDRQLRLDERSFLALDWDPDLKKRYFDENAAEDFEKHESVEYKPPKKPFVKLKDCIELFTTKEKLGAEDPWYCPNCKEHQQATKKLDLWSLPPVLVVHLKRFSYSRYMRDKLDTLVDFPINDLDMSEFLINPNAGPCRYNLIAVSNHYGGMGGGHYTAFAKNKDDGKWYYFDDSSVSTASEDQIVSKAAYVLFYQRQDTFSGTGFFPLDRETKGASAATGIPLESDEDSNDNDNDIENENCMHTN
How it was run: as §1

Chain of UCHL1 (P09936 whole entry, looked up): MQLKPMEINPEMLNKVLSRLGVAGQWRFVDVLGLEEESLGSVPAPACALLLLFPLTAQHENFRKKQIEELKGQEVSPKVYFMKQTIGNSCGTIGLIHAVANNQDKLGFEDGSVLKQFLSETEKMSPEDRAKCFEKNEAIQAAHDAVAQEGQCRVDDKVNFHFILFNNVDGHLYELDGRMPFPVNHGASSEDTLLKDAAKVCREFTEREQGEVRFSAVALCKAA
Chain of USP10 (Q14694 whole entry): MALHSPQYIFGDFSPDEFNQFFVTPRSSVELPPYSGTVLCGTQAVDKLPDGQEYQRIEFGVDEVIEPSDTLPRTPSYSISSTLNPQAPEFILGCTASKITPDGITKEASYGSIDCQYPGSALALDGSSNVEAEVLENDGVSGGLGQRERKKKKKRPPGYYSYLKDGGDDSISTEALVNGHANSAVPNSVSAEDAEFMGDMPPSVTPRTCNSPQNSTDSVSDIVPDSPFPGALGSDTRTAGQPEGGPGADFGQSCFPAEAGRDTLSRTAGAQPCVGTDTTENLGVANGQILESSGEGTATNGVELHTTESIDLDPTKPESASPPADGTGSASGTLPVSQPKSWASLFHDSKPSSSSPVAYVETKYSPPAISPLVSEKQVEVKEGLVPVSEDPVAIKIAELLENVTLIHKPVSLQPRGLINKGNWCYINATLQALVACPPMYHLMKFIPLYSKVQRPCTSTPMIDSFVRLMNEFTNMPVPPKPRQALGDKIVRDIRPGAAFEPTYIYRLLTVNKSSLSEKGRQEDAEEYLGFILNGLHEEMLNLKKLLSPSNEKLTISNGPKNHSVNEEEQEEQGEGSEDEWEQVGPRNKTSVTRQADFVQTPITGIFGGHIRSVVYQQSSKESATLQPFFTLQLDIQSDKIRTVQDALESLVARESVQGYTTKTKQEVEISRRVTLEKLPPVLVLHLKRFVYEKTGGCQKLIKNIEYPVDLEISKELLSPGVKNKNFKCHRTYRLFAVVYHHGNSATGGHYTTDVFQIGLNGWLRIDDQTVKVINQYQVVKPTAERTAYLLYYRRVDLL

Question: Which “log2 ratio of Biotin-Ahx-Ub-VS probe labelling” value (shortened to “log2 ratio”) [1] does the source give for `CS(=O)(=O)c1ccc(NC(=O)CCl)cc1` here?
Answer: Its value is -0.109.

Question: And the “log2 ratio” value [2]?
Answer: Its value is -0.594.

Question: What about the “log2 ratio” value [3] of the same compound?
Answer: The value was -0.257.

Question: And the “log2 ratio” value [4]?
Answer: Its value is 0.0407.

Question: And the “log2 ratio” value [5]?
Answer: Its value is -1.26 (active).

Question: And the “log2 ratio” value [6]?
Answer: The value was 0.206.

Question: And the “log2 ratio” value [7]?
Answer: Its value is -0.282.

Question: And the “log2 ratio” value [8]?
Answer: The value was -0.104.

Question: And the “log2 ratio” value [9]?
Answer: The value was -0.136.
